# Out of some 330,000 compounds screened, about 5,800 (1.8%) were called active. Only a selection was taken, and actives are over-represented in it overall. Values without a mark were called inactive. No stated cut-off is given here; in the data, active means inhibition mostly above about 38% (no sharp cut-off); inactive means mostly below about 40%.
# Molecular target: Orexin/Hypocretin receptor type 1 (Homo sapiens) (UniProt O43613)
# Experiment: antagonists of human orexin 1 receptor (OX1R) (AID 485270);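 further: 0% = agonist challenge alone and 100% = reference antagonist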
# Details: OX1R-expressing cells, FRET antagonist read-out; at 6.6 µM; hits give high values
# Orexin/Hypocretin receptor type 1 (Homo sapiens), sequence (O43613 whole entry, looked up): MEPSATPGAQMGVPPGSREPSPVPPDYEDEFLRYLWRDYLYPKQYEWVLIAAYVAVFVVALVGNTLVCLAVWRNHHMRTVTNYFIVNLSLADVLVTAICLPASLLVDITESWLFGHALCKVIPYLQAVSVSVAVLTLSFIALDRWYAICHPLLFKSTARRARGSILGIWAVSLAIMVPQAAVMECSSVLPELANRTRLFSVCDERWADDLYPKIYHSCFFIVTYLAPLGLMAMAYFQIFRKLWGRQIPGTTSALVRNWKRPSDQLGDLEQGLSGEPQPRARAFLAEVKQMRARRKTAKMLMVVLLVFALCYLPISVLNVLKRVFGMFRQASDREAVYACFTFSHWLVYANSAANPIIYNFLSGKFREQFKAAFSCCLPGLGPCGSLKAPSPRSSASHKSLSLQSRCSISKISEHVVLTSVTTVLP
row,Structure (SMILES),inhibition
1,COc1cc(-c2nnc(NC(=O)C3=COCCO3)o2)cc(OC)c1OC,4.19%
2,Cn1c(-c2ccco2)nc2cc3ccccc3cc21,68.2% (active)
3,O=C(Cc1ccccc1)n1nc(-c2ccccc2)nc1NCc1ccco1,16.1%
4,Cc1ccc(S(=O)(=O)N2C3C=CC(C3)C2C(=O)O)cc1 (stereo unspecified),7.96%
5,O=C(CN1C(=O)NC(Cc2ccccc2)(Cc2ccccc2)C1=O)NCC1CCCCC1,42.4% (active)
6,Nc1cccnc1Sc1ccccc1,15.4%
7,O=C(Nc1ccc(Cl)c(Cl)c1)N1CC=C(c2ccccc2)CC1,56.1% (active)
8,O=C1c2ccccc2C(=O)N1c1cccc2ccccc12,17%
9,O=C(NCCN1C(=O)S/C(=C\c2cccnc2)C1=O)c1ccc(S(=O)(=O)N2CCCC2)cc1,41%
10,COc1ccc(CNC(=O)COC(=O)C(CCSC)N2C(=O)c3ccccc3C2=O)cc1 (stereo unspecified),9.55%
11,NS(=O)(=O)c1ccc(CNC(=O)c2ccc(Cl)cc2[N+](=O)[O-])cc1,70.7% (active)
12,Cc1c(NC(=O)C(C)Oc2cccc(Cl)c2)c(=O)n(-c2ccccc2)n1C (stereo unspecified),16%
13,C=CCC[C@H](Cc1ccc(F)cc1)C(=O)OC[C@@H](NC(=O)[C@@H](CC=C)CC(=O)N[C@H](CO)Cc1ccccc1)C(C)(C)C,-2.5%
14,COc1ccccc1NC(=O)C1CCCN1S(=O)(=O)c1ccc(Cl)cc1 (stereo unspecified),62.4% (active)
15,CCCC(CNC(=O)COC(=O)C1=NNC(=O)CC1)c1ccc(Cl)cc1Cl (stereo unspecified),9.27%
16,CC1(C)C/C(=N/Nc2ccc([N+](=O)[O-])cc2[N+](=O)[O-])C(C)(C)O1,7.54%
17,O=C(Nc1ccccc1F)c1ccc2c(c1)OCO2,0.6%
18,COc1ccc(CCNC(=O)COC(=O)Cc2ccccc2F)cc1,2.3%
19,CN(C)C(=O)CCc1ccc2c3c([nH]c2c1)[C@]1(C)[C@@H](C(=O)N2CCCCC2)C[C@H](CC(=O)NCCC2=CCCCC2)C(=O)N1CC3,10.5%

row,Structure (SMILES),inhibition
1,COc1ccc(S(=O)(=O)Nc2ccccc2C(=O)N2CCCC2)cc1C,15.3%
2,COc1ccccc1-n1c(-c2cc(-c3ccco3)[nH]n2)n[nH]c1=S,4.56%
3,O=C(Nn1cnnc1)c1ccc([N+](=O)[O-])cc1,22.3%
4,Nc1nc(SCC(=O)Nc2ccc(Cl)c([N+](=O)[O-])c2)n[nH]1,0.57%
5,CCCCC[C@@H]1C=C(C(=O)O)[C@H](c2ccc(C#N)cc2)N1S(=O)(=O)c1ccc(C)cc1,10.8%
6,COc1ccc(N2CC(C(=O)NCCN3C(=O)S/C(=C\c4cccnc4)C3=O)CC2=O)c(OC)c1 (stereo unspecified),153% (active)
7,CCN(C[C@H]1N[C@@](CC)(C(=O)OC)[C@H]2C(=O)N(Cc3ccccc3)C(=O)[C@@H]12)S(=O)(=O)c1ccc(C(F)(F)F)cc1,5.19%
8,Cc1ccc(C(=O)Nc2ccccc2-c2ccccc2)cc1S(=O)(=O)Nc1ccccc1,5.71%
9,Cc1ccccc1N1CC(C(=O)Nc2ccc(S(=O)(=O)N3CCCC3)cc2)CC1=O (stereo unspecified),15.4%
10,Cc1csc2nc(COC(=O)c3cccc(N(C)C)c3)cc(=O)n12,13.4%
11,Cc1c(NC(=O)C(C)OC(=O)c2ccccc2O)c(=O)n(-c2ccccc2)n1C (stereo unspecified),5.32%
12,CC(C)CC1NC(=O)c2cc(Cl)ccc2-n2c1nc1ccccc1c2=O (stereo unspecified),4.11%
13,Cc1ccccc1NC(=O)Cn1c(=O)n(CC2CCCO2)c(=O)c2ccccc21 (stereo unspecified),15.6%
14,Cc1noc(C)c1NC(=O)Nc1ccc2c(c1)C(=O)N([C@H](C)CO)C[C@H](C)[C@@H](CN(C)C(=O)Nc1ccccc1)O2,-3.75%
15,CN1CN(C)c2ccc([N+](=O)[O-])c3cccc1c23,44.5% (active)
16,CCCC/C(C)=N/NC(=O)NC1CCCCC1,10.5%
17,CCn1c(=N)c(C(=O)NCCCOC)cc2c(=O)n3cccc(C)c3nc21,141% (active)
18,O=C(NCCNc1ccccc1[N+](=O)[O-])c1ccccc1F,9.6%
19,CN(CC(=O)Nc1ccc(OC(F)F)cc1)S(=O)(=O)/C=C/c1ccccc1,6.62%

row,Structure (SMILES),inhibition
1,C[C@]12CC[C@H](O)CC1=CCC1C2CC[C@@]2(C)C1CC[C@@H]2NC(=O)CCC(=O)O (stereo partly specified),4.74%
2,COc1ccc(Cl)cc1NC(=O)[C@@H]1CCCN1C(=O)c1cccs1,1.43%
3,N/C(=N\OC(=O)CCc1ccccc1)c1ccc(Cl)cc1,18.5%
4,COc1ccc(-c2c(C)cc3oc(=O)cc(-c4ccccc4)c3c2C)cc1C=O,4.68%
5,COc1ccccc1NC(=O)CN(c1ccccc1OC)S(=O)(=O)c1ccccc1,75.8% (active)
6,COc1cc(SC#N)ccc1N=Cc1c(C)[nH]n(-c2ccc(C)cc2)c1=O,14.1%
7,CC(=O)Oc1ccc2c(c1)C(=O)c1ccccc1C2=O,30.9% (active)
8,COc1ccc2c(CC(=O)NNC(=O)c3ccccc3F)coc2c1,7.98%
9,CCc1nnc(NC(=O)CSCc2cc(=O)n3cc(C)sc3n2)s1,8.1%
10,CN1CCN(/N=C2/C(=O)Nc3ccc([N+](=O)[O-])cc32)CC1,72.6%
11,CCn1nc(C(=O)NNS(=O)(=O)c2cc(/C=C/C(=O)O)cc(OC)c2OC)c2ccccc2c1=O,3.49%
12,COc1cc(C2CC(=O)Oc3cc(OC)c(OC)c(OC)c32)cc(OC)c1OC (stereo unspecified),5.32%
13,CCC(CO)Oc1cc(NC(=O)c2cccc(F)c2)c2ncn(C(C)C)c2c1 (stereo unspecified),10.7%
14,COc1ccc(N2C(=O)c3cccc4cccc(c34)C2=O)nn1,62.1% (active)
15,COc1ccc(N(C)S(=O)(=O)c2ccc3c(c2)CC(C)N3C(=O)C2CC2)c(OC)c1 (stereo unspecified),13.5%
16,CCOC(=O)C1=CN(Cc2ccc(Br)cc2)S(=O)(=O)N(C)C1C (stereo unspecified),6.18%
17,Cc1ccc(F)cc1NC(=O)CSCc1c(C)noc1C,-1.27%
18,O=C(COC(=O)COc1cc(Cl)c(Cl)cc1Cl)NC1CC1,6.97%

# Reference: PubChem BioAssay AID485270 (The Scripps Research Institute Molecular Screening Center, 2010)
